Screening data: PubChem, several laboratories
Ba/F3 V617F tox: reduced viability of JAK2V617F-dependent Ba/F3 cells, primary screen, JAK2V617F inhibitor project, cell-based, Ba/F3 EpoR-JAK2V617F, luminescence; ATP luminescence; inhibition, % at 5.6 µM; actives 1.1% (n = 220,000);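 active means inhibition above the campaign mean plus 3 SD over all tested compounds, cut at about 24% in these data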;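 further: cytokine-independent growth of Ba/F3 cells driven by EpoR plus mutant JAK2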
IEC-6 tox: cytotoxicity in IEC-6 intestinal epithelial cells, primary screen, cytotoxicity control for KLF5 inhibitor project, cell-based, luminescence | IEC-6 cytotoxicity, luminescence viability | inhibition, % at 5 µM | actives 0.78% (n = 290,000) | AID 1825, 2009; in the data active means inhibition above about 22%
BaF3 parental: parental Ba/F3 cell viability inhibition, counter-screen for JAK2V617F inhibitor project, murine pro-B, CellTiter-Glo luminescence; AID 1486, 2009; actives 1.1% (n = 220,000); CellTiter-Glo ATP luminescence; inhibition, % at 5.6 µM;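 active means inhibition above a per-campaign cutoff, the mean inhibition of all tested compounds plus 3 SD, cut at about 27% in these data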
APP transl inh: inhibitors of APP translation via 5'UTR reporter, primary screen, APP 5'UTR luciferase, SH-SY5Y cells | SH-SY5Y APP 5'UTR-luciferase reporter, luminescence | inhibition, % at 2 µM | actives 0.82% (n = 190,000) | AID 1285, 2008;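 active means inhibition above a set limit, derived from the sample mean plus 3 SD, cut at about 45% in these data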
aSyn 5UTR inh: MLPCN primary screen, SNCA 5' untranslated region; alpha-synuclein 5'UTR reporter, inhibitor activity; inhibition, % (tested at 7.5 µM); actives 0.82% (n = 300,000); in the data active means inhibition above about 60%;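 further: H4 neuroglioblastoma cells stably carrying SNCA 5'UTR luciferase fusion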
KLF5 inhibitor: KLF5 expression inhibitors, primary screen, DLD-1 cells, luminescence. DLD-1 KLF5 promoter-luciferase reporter. inhibition, % at 5 µM. actives 0.23% (n = 290,000). AID 1700, 2009;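 active means inhibition above a per-plate limit of that plate's mean compound inhibition plus 3 SD, cut at about 60% in these data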;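 further: higher means less KLF5 promoter-driven luciferase light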
Numbers stand for hits; i = inactive; nt = no result shown. Shown are actives, neighbours in structure and some others; about 2.2% of the full set was active somewhere.

SMILES	Ba/F3 V617F tox	IEC-6 tox	BaF3 parental	APP transl inh	aSyn 5UTR inh	KLF5 inhibitor
CCn1c(C)[n+](Cc2ccccc2)c2ccc(C(=O)OC)cc21	i	i	37	i	i	i
O=C(Nc1ccccn1)c1ccc(C(=O)c2ccccc2)cc1	nt	nt	nt	nt	i	nt
C=C(C)CSc1nc2sc3c(c2c(=O)n1C1CCCCC1)CCN(C)C3	50.6	i	54.5	nt	i	i
CCCc1nnc(NC(=O)CCC(=O)Nc2ccc(Br)cc2)s1	nt	i	nt	nt	i	i
CC(C)CN(CC(C)C)C(=S)Nc1ccc(Cl)cc1	33	i	43	i	i	i
Nn1cnnc1N/N=C/c1cc(Br)cc(Br)c1O	i	31	i	i	i	i
CCCCOc1ccc(Br)cc1CSC(=N)N	29.7	i	33.6	51.5	i	i
Cc1cc(C(=O)N/N=C\c2cc(C(C)(C)C)ccc2O)n[nH]1	nt	i	nt	nt	74.7	i
COc1ccc(CNC(=O)C2CCC(CNC(=O)[C@@H]3Cc4ccccc4CN3)CC2)cc1 (some centres undefined)	nt	i	nt	nt	i	i
COc1cccc(C(C(=O)NC(C)(C)C)N(C(=O)CCC(=O)Nc2cc(C)on2)c2ccc3c(c2)OCCO3)c1OC (centres undefined)	nt	i	nt	nt	i	i
COc1cc2c(cc1O)CC[C@@H]1[C@@H]2CC[C@]2(C)[C@@H](O)CC[C@@H]12	75.7	73.9	78.4	92.9	75.3	i
Cc1ccc(-n2nc3c(N4CCC(C(=O)NCc5ccccc5C)CC4)nnc(C)c3c2C)cc1	nt	i	nt	nt	i	i
CCCn1c(N)c(N(CCOC)C(=O)c2ccc([N+](=O)[O-])cc2Cl)c(=O)[nH]c1=O	nt	i	nt	nt	i	i
Cc1ccc(CN2CCN(C(=O)CC(C)C)CC2)cc1	nt	i	nt	nt	i	i
COc1cccc(/C=N/Nc2nc(Nc3ccc([N+](=O)[O-])cc3)nc(N3CCCC3)n2)c1O	i	i	i	i	65	i
c1ccc(-c2nnc3n2CCCC3)cc1	i	i	i	i	i	i
CCCCCCCN(C(=O)CCl)c1cccc(C)c1	i	i	i	i	i	i
Cc1nn(CCCC(=O)NC(C)c2ccccc2)c(=O)c2nn(-c3ccccc3)c(C)c12 (centres undefined)	nt	i	nt	nt	i	i
CNc1ccc(/C=C2\COc3ccccc3C2=O)cc1[N+](=O)[O-]	i	i	i	i	i	i
CCC1(C)N=C(N)Nc2nc3cc(C)c(C)cc3n21 (centres undefined)	73	i	85	nt	i	i
Cc1ccc(C)c(C2=NNC(=O)CC2)c1	nt	nt	nt	nt	i	nt
COc1ccccc1NC(=O)NC1CCCCCCC1	nt	i	nt	nt	nt	i
CCN(CC)CCn1cnc2c([nH]c3cccc(OC)c32)c1=O	i	i	69	i	i	i
CS(=O)(=O)N1CCC(C(=O)Nc2c(F)cccc2F)CC1	i	i	70	i	i	i
O=C(CCCOc1ccccc1)N1CCCCC1	i	i	i	i	71	i
SMILES	Ba/F3 V617F tox	IEC-6 tox	BaF3 parental	APP transl inh	aSyn 5UTR inh	KLF5 inhibitor
COc1ccc(/C=C/C(=O)NC(=S)NNC(=O)c2cnccn2)cc1	i	i	i	nt	75	i
NC(=O)Nc1ccc(Nc2ccccc2)cc1	i	i	i	nt	i	i
COc1ccc(C[C@H]2COC(=O)[C@@H]2Cc2ccc(OC3OC(CO)C(O)C(O)C3O)c(OC)c2)cc1OC (some centres undefined)	i	i	41	i	i	i
COc1cc(O)ccc1C(=O)CCc1ccc(O)cc1	nt	i	nt	nt	i	i
CN(C)CCCNC(=S)NCC(c1ccc(Cl)cc1Cl)c1c[nH]c2ccccc12 (centres undefined)	nt	i	nt	nt	110.6	i
C=CC[N+]1(CC#Cc2ccccc2)CCCC1	46	i	56	i	i	i
CCNc1nc(NCC)n2c(SCC(=O)c3ccccc3Cl)nnc2n1	i	i	i	i	i	i
O=C(COc1ccccc1)Nc1ccc(S(=O)(=O)Nc2ncccn2)cc1	i	i	i	i	i	i
CC(C)(O)C#Cc1ccc([C@@H]2C[C@H]3CN(c4ccccc4)C(=O)[C@]34CCCN24)s1	i	i	i	82	i	i
CC(=O)Nc1ccc(C(=O)N/C(=C/c2ccccc2)C(=O)Nc2cccc(C(=O)O)c2)cc1	i	i	i	i	i	i
COc1ccc(CNc2ncc(-c3ccc(F)cc3)n2C)c2ccccc12	nt	i	nt	nt	65.1	i
COc1ccc(-c2nc(N)c(C#N)c(-c3cccnc3)c2C)cc1	i	i	i	nt	i	i
O=[N+]([O-])c1cc(/C=N/n2cnnc2)ccc1N1CCCC1	i	i	i	i	65.5	i
Cc1cc(=O)[nH]c(N/N=C/c2ccccc2C(F)(F)F)n1	i	i	i	i	i	i
COc1ccc(CNc2nc3ccccc3s2)cc1OC	nt	i	nt	nt	i	i
COc1ccc(C(=O)COC(=O)CN2C(=O)C3C4CCC(C4)C3C2=O)cc1 (centres undefined)	nt	i	nt	nt	i	i
CCOc1ccc(NC(=O)CC)cc1	i	i	i	i	i	i
C=CCN(C(=O)CNC(=O)c1ccco1)C(C(=O)NC1CCCC1)c1ccc(OC)cc1 (centres undefined)	nt	i	nt	nt	i	i
Cc1ccc(C[n+]2cc(-c3ccc(Cl)cc3)n3c2CCC3)cc1	76	i	72	nt	nt	i
C=CCOC(=O)c1c(C)nc2cc3c(cc2c1C)OCO3	i	i	i	i	i	i
CCC(C)(C)c1ccc(OCCCC[n+]2cccc(C)c2)c(C(C)(C)CC)c1	101	i	87	i	i	i
O=C1NC(=O)/C(=C\c2ccc(OCc3cccc(C(=O)O)c3)c(Cl)c2)N1	i	i	i	i	69.9	i
Cc1ccc2ccc[n+](Cc3ccccc3)c2c1	nt	nt	nt	nt	i	nt
CC1=CC(C)(C)[N+](C)(C)c2ccc(C)cc21	29	i	42	i	i	i
CC1CCCCN1c1ncnc(N)c1[N+](=O)[O-] (centres undefined)	i	i	i	i	i	i
CC(C)(C)c1ccc(Cn2cnc(-c3ccc([N+](=O)[O-])cc3)c2)cc1	i	i	39	i	i	i
CCOC(=O)C1=C(CS(=O)(=O)c2ccccc2)NC(=O)NC1c1cc(OC)c(O)c(OC)c1 (centres undefined)	nt	i	nt	nt	i	i
Cc1cc(C)c(C#N)c(SCc2nnc(-c3ccccc3)o2)n1	i	i	i	i	102	i
Cc1ccc(C(=O)NNc2cc(N3CCCC3)nc(N3CCCC3)n2)cc1	i	i	i	i	74	i
O=C(c1ccc(Cl)cc1)C(CN1CCCC1)c1ccccc1 (centres undefined)	nt	i	nt	nt	i	i
